# Compound activity: PubChem, Columbia University Molecular Screening Center
# VCAM1 pot = enhances TNF alpha induced VCAM1 expression in HUVEC | HUVEC TNFa-stimulated VCAM-1 immunofluorescence, high-content imaging; scaled per plate to unstimulated/TNFa-only wells | activation, % at 2 µM | 0.19% of 93,000 active | AID 808;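 active = activation above the screen mean plus 3 SD, with well images confirming the hit on visual review, cut at about 28% in these data, passing the limit was not always enough; inconclusive = activation above that limit but images do not confirm it; inactive = activation not above that limit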;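 note: signal is the number of cytoplasmic VCAM-1 stained grains per positive cell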
# VCAM1 pot conf = potentiators of TNFa-induced VCAM1 expression, confirmation, imaging, HUVEC, triplicate retest | shares compounds with VCAM1 pot | HUVEC TNFa-stimulated VCAM-1 immunofluorescence imaging | activation, % at 2 µM | AID 1034 | 230 tested, under 10 active;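 active = activation above 30% in triplicate retests at 2 µM, then confirmed by visual review of the well images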
# A number is an active result; . = inactive; ? = inconclusive. A selection follows.
SMILES,VCAM1 pot,others
O=C(CC(=O)NN=C1CCCC1)NCCc1ccccc1,.,
COc1ccc(N2C(=O)CC(N3CCN(S(=O)(=O)c4c(F)cccc4F)CC3)C2=O)cc1OC (stereo not drawn),57,VCAM1 pot conf=.
COc1ccc(C(=O)NC(C)c2nnc(SCC(=O)Nc3nc4ccccc4s3)n2C)cc1 (stereo not drawn),.,
OC1(c2cccc(C(F)(F)F)c2)CCN(c2ncnc3c2[nH]c2ccc(F)cc23)CC1,.,
CC(Sc1nnc(-c2cccs2)n1-c1ccccc1)C(=O)NCc1ccco1 (stereo not drawn),.,
O=C(Nc1ccc(F)cc1)N1CCn2c(nc3ccccc32)C1,.,
O=C(Cn1c(=O)sc2ccccc21)Nc1ccc(S(=O)(=O)N2CCCCC2)cc1,.,
Cc1cc(C)c(C#N)c(=N)o1,.,
Cc1cc(C)c2c(N)c(C(=O)N3CCN(c4ncccn4)CC3)sc2n1,.,
CC(=O)N/C(=C\c1ccccc1Cl)C(=O)O,.,
Nc1cc(-c2ccccc2)nn1Cc1ccc(Cl)cc1,.,
CCCCCC(=O)N1CCN(CCN=CC2=C(O)CC(c3cccs3)CC2=O)CC1 (stereo not drawn),.,
O=C(NC(Cc1ccccc1)C(=O)O)c1ccc(S(=O)(=O)N2CCCCC2)cc1 (stereo not drawn),.,
Cn1c(=O)c2c(-c3ccccc3F)c3c(nc2n(C)c1=O)-c1ccccc1C3O (stereo not drawn),.,
CCC(=O)Nc1ccccc1C(=O)NC1CCCCC1,.,
COC(=O)c1nn(-c2ccc(Cl)cc2)c(=O)cc1Sc1ccccn1,.,
CC/C(=C\C(=O)c1ccncc1)Nc1ccc(Br)cc1,.,
CCOC(=O)c1c(C)c(C(=O)N2CCc3ccccc3C2)c(C)n1CC,.,
COc1ccc(NC(=O)C2CC2)cc1NS(=O)(=O)c1ccc(F)cc1,.,
COC(=O)c1ccc(CS(=O)(=O)c2ccccc2C)o1,.,
C=CCNc1sc(C(=O)c2ccccc2)c(N)c1C#N,.,
CCOc1cccc(C(=O)Nc2ccc3oc(Cc4ccc(Cl)cc4)nc3c2)c1,.,
CCOC(=O)C1=C(O)/C(=C/c2cn(CC(=O)NCC3CCCO3)c3ccccc23)SC1=Nc1ccc(C)cc1 (stereo not drawn),.,
C=C(C)CSc1nc(N)c2c(C)c(C)sc2n1,.,
CC(C)(C)C(=O)NC(NC(=S)Nc1sc2c(c1C#N)CCCC2)C(Cl)(Cl)Cl (stereo not drawn),.,
SMILES,VCAM1 pot,others
COc1ccc(NC(=O)c2ccc(CN3CCN(c4ccccc4)CC3)cc2)cc1OC,?,VCAM1 pot conf=.
Cc1ccc(NC(=O)CCN2C(=O)CSC2=O)c(C)c1,.,
O=C(C1CCCN(S(=O)(=O)Cc2ccccc2)C1)N1CCCCC1 (stereo not drawn),.,
Nc1nc(COc2ccc3ccccc3c2)cs1,.,
CCc1ccc(C(=O)NC(CC(C)C)C(=O)O)cc1 (stereo not drawn),.,
O=C(COc1ccc(Br)cc1)N1CCN(c2ccccc2)CC1,.,
CCc1cccc(OCCCCN(CC)CC)c1,.,
COc1cc(C2NC(=O)NC(C)=C2C(=O)OCC2CCCO2)ccc1O (stereo not drawn),.,
Cc1cc(N(C)C)nc(SC(C)C)n1,.,
O=C(Nc1cccc2ccccc12)N1CCc2ccccc2C1,.,
O=C(CSc1nnnn1-c1ccc2c(c1)OCO2)NCc1ccccc1,.,
O=S(=O)(Nc1ccc(Cc2ccncc2)cc1)c1ccc(Br)cc1,.,
COc1ccc(N/C(=N\c2nc(C)cc(C)n2)NC(=O)C(C)C)cc1OC,.,
N#Cc1cc(-c2ccccc2)nnc1Oc1ccccc1Cl,.,
CCn1cc([N+](=O)[O-])c(C(=O)N2N=C3/C(=C/c4cccs4)CCCC3C2c2cccs2)n1 (stereo not drawn),.,
O=C(/C=C/NNC(=O)c1ccccc1)c1ccc(Br)cc1,.,
O=C(NC1CCCc2ccccc21)c1cncc(Br)c1 (stereo not drawn),.,
CC(=NCCCNC1CCCCC1)C1=C(O)CC(C)(C)CC1=O,?,VCAM1 pot conf=.
CCOC(=O)Cc1csc(NC(=O)c2cccnc2)n1,.,
Cc1nc(SCC#N)c2c(C)c(C)sc2n1,.,
Cc1ccc(CNC(=O)CSc2ncccn2)cc1,.,
CNc1nc(NC)nc(-n2c(C(F)(F)F)nc3ccccc32)n1,.,
COc1ccc(C(=O)OCC(=O)NCc2ccco2)cc1S(=O)(=O)N1CCN(c2cccc(Cl)c2)CC1,.,
Cc1cc(C)n(-c2ccc(C(=O)OCC(=O)Nc3ccc(Cl)c(S(=O)(=O)N(C)C)c3)cc2)n1,.,
Cc1ccccc1-c1nc(CN2CCC(C(=O)NCCCN3CC(C)CC(C)C3)CC2)c(C)o1 (stereo not drawn),.,
SMILES,VCAM1 pot,others
CCN(CC)S(=O)(=O)c1ccc(NC(=O)C(C)N(c2ccccc2)S(C)(=O)=O)cc1 (stereo not drawn),.,
CCC(C)N1CCCCC1C(=O)Nc1c(C)cc(C)cc1C (stereo not drawn),.,
Cc1cccc(N(CC(=O)N/N=C/c2ccc(OCC(=O)NCc3ccco3)cc2)S(C)(=O)=O)c1C,.,
CCOc1ccc(CCNC(=O)Cn2c(=O)oc3ccccc32)cc1OCC,.,
CC1CCc2c(sc3ncnc(N4CCN(S(=O)(=O)c5cccc6nonc56)CC4)c23)C1 (stereo not drawn),.,
Cn1c(NCc2c[nH]c3ccccc23)nc2ccccc21,.,
COc1ccccc1NS(=O)(=O)CC12CCC(CC1=O)C2(C)C (stereo not drawn),.,
COc1ccc(-c2cc(C(=O)Nc3cc(C)n(Cc4ccc(Cl)cc4)n3)no2)cc1OC,.,
CCOC(=O)/C(=C\c1cccnc1)C(=O)c1cc(C(C)=O)c(Nc2ccccc2)s1,.,
Cc1occc1C(=O)NNC(=O)NC12CC3CC(CC(C3)C1)C2,.,
CCCCCOC(=O)C1[C@H]2C(=O)N(CCCOC)C[C@]23C=C[C@H]1O3 (stereo partly drawn),.,
Cc1cc2nc(-c3ccc(NC(=O)C(C)C)cc3)oc2cc1C,58,VCAM1 pot conf=.
CCn1c(SCC(=O)N2CCN(c3ccccc3)CC2)nnc1-c1c[nH]c2ccccc12,.,
C/C(=N\NS(=O)(=O)c1ccc(C)cc1)c1ccc(Br)s1,.,
O=c1[nH]nnc2sc3c(c12)CCCC3,.,
O=C(Oc1cccc2c(OC(=O)N3CCCC3)cccc12)N1CCCC1,.,
N=C1C(=O)OCC1c1cc(Cl)ccc1NC(=O)Nc1ccccc1 (stereo not drawn),.,
CC(NCc1ccc2c(c1)OCO2)C(=O)NC1CCCc2ccccc21 (stereo not drawn),.,
CCN(CC)CC(C(=O)N(CC)CC)P(=O)(c1ccccc1)c1ccccc1 (stereo not drawn),.,
COCCNC(=O)CN(C(=O)CCC(=O)Nc1cc(C)on1)c1ccccc1C,.,
Cc1cc(OCC(=O)NCc2nc(-c3ccccc3)no2)c(C)cc1Br,.,
COc1ccc(CCN2C(=O)CC(Sc3ncccc3C(=O)O)C2=O)cc1OC (stereo not drawn),.,
CC(=O)c1c(C(C)=O)c(C)n(CCCCn2c(C)c(C(C)=O)c(C(C)=O)c2C)c1C,.,
CCCCCn1c(CCC(=O)Oc2ccccc2OC)nc2c1c(=O)[nH]c(=O)n2CCCC,.,
COC(=O)c1c(NC(=O)c2ccc(S(=O)(=O)N3CCOCC3)cc2)sc2c1CCN(C)C2,.,
COC(=O)C1=C(C)N(c2ccc(F)cc2)C(=O)C1,.,
COc1ccc(C(CNC(=O)c2ccc3c(c2)C(=O)N(CCC(C)C)C3=O)N2CCOCC2)cc1 (stereo not drawn),.,
O=C(O)c1[nH]nc2c1COc1ccccc1-2,.,
Cc1cccc(/C(N)=N/OC(=O)c2ccco2)c1,.,
